A short description of assay [1]: NCI Yeast Anticancer Drug Screen. Data for the rad50 strain (AID 155).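 Further: 0% = growth of vehicle-only cultures of the same strain.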 The note with it: S. cerevisiae rad50 strain growth inhibition, stronger effect = higher value. The method, boiled down:
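Compounds were tested on a yeast strain with an engineered DNA damage repair alteration; the reported value is growth inhibition normalised to vehicle treatment.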

A short description of assay [2]: NCI Yeast Anticancer Drug Screen. Data for the mec2-1 strain (AID 157). The note with it: S. cerevisiae mec2-1 strain, stronger effect = higher value. The procedure, abridged:
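Vehicle-treated cultures served as reference for growth inhibition of compound-exposed mec2-1 yeast.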

Assay [3] is described as follows: NCI Yeast Anticancer Drug Screen. Data for the sgs1 mgt1 strain (AID 161).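 Further: 0% = growth of cultures given vehicle only.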 The note with it: S. cerevisiae sgs1 mgt1 strain, stronger effect = higher value. The procedure, abridged:
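Read-out: growth inhibition vs vehicle controls. Cells: mutant yeast strain deficient in DNA damage repair.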

Assay [4] can be described thus: NCI Yeast Anticancer Drug Screen. Data for the cln2 rad14 strain (AID 165).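 Further: 0% = growth equal to vehicle treated cultures.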 The note with it: S. cerevisiae cln2 rad14 strain, stronger effect = higher value. The procedure, abridged:
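Each compound was tested on cln2 rad14 yeast. Inhibition of growth was calculated against vehicle-exposed controls.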

Assay [5] in a line: NCI Yeast Anticancer Drug Screen. Data for the bub3 strain (AID 167). The note with it: S. cerevisiae bub3 mutant strain, stronger effect = higher value. The method, boiled down: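 Growth of a checkpoint-deficient yeast mutant is measured after compound exposure. Values represent inhibition relative to vehicle.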
The nature of assay [6]: NCI Yeast Anticancer Drug Screen. Data for the mlh1 rad18 strain (AID 175). The note with it: S. cerevisiae mlh1 rad18 strain growth inhibition, stronger effect = higher value. The procedure, abridged: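 Vehicle-treated cultures served as the reference for growth inhibition in a yeast strain carrying DNA damage repair alterations exposed to each compound.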
[7] abbreviates: at 5.0 µM (retest, dose inferred, filed as 0.5).
The mark [8] stands for this setting: at 50.0 µM (retest, dose inferred, filed as 5.0).

Here are results for 9 molecules from PubChem BioAssay (NCI).

Compounds without any hit were thinned out: in the full panel of roughly 79,000, 15% have a hit. Values without a mark were called inactive. Calls of active or inactive are those of the source. No stated cut-off is given here; in the data, active means growth inhibition above about 70%; inactive means the rest.

Take `Cc1c(NC(=O)C(=O)N=NC(=O)c2ccncc2)c(O)c2ccccc2c1O`: the growth inhibition is -15% in assay [1] (setting [7]); 91% (active) in assay [1] (setting [8]); 91% (active) in assay [1] (at 50.0 µM); -31% in assay [2] (setting [7]); 90% (active) in assay [2] (setting [8]); 93.5% (active) in assay [2] (at 50.0 µM). The growth inhibition in assay [3] (setting [7]) was -5%; in assay [3] (setting [8]), 69%; in assay [3] (at 50.0 µM), 91.9% (active); in assay [4] (setting [7]) it was -24%; in assay [4] (setting [8]), 82% (active); in assay [4] (at 50.0 µM), 90.4% (active). Also, the growth inhibition in assay [5] (setting [7]) is 1%; in assay [5] (setting [8]), 96% (active); in assay [5] (at 50.0 µM) it was 91% (active); in assay [6] (setting [7]) it was -6%; in assay [6] (setting [8]), 93% (active); in assay [6] (at 50.0 µM), 91.3% (active).

In the case of `CC12CCCC1C1CC=C3CC(OC=O)CCC3(C)C1CC2` (configuration not stated), the growth inhibition in assay [1] (setting [7]) is 1%; in assay [1] (setting [8]) it was 4%; in assay [1] (at 50.0 µM), 13.4%; in assay [2] (setting [7]), 10%; in assay [2] (setting [8]), 3%; in assay [2] (at 50.0 µM), 1.5%. In addition, the growth inhibition was 0% in assay [3] (setting [7]); 25% in assay [3] (setting [8]); 40.9% in assay [3] (at 50.0 µM); -37% in assay [4] (setting [7]); -5% in assay [4] (setting [8]); 38.8% in assay [4] (at 50.0 µM). The growth inhibition is -8% in assay [5] (setting [7]); 44% in assay [5] (setting [8]); -13.4% in assay [5] (at 50.0 µM); -1% in assay [6] (setting [7]); -2% in assay [6] (setting [8]); -12.3% in assay [6] (at 50.0 µM).

`COC1(CO)C(=O)N(C)CC(=O)N1C` (configuration not stated): the growth inhibition in assay [1] (setting [7]) is 1%; in assay [1] (setting [8]) it was 99% (active); in assay [1] (at 50.0 µM), 99.3% (active); in assay [2] (setting [7]), 10%; in assay [2] (setting [8]), 99% (active); in assay [2] (at 50.0 µM), 99.7% (active). Besides, the growth inhibition in assay [3] (setting [7]) is 5%; in assay [3] (setting [8]) it was 99% (active); in assay [3] (at 50.0 µM), 99.3% (active); in assay [4] (setting [7]) it was -7%; in assay [4] (setting [8]), 20%; in assay [4] (at 50.0 µM), 99.7% (active). Further, the growth inhibition is 0% in assay [5] (setting [7]); 99% (active) in assay [5] (setting [8]); 99.5% (active) in assay [5] (at 50.0 µM); 1% in assay [6] (setting [7]); 99% (active) in assay [6] (setting [8]); 99.3% (active) in assay [6] (at 50.0 µM).

For the molecule `CCOC(=O)/C(=C/c1ccc2ccccc2c1)P(=O)(OCC)OCC`, the growth inhibition is -17% in assay [1] (setting [7]); -15% in assay [1] (setting [8]); 76.6% (active) in assay [1] (at 50.0 µM); 6% in assay [2] (setting [7]); -13% in assay [2] (setting [8]); 69.2% in assay [2] (at 50.0 µM). For the same molecule, the growth inhibition in assay [3] (setting [7]) was -6%; in assay [3] (setting [8]) it was -5%; in assay [3] (at 50.0 µM) it was 66.8%; in assay [4] (setting [7]), 10%; in assay [4] (setting [8]), 19%; in assay [4] (at 50.0 µM), 71.1% (active). Also, the growth inhibition in assay [5] (setting [7]) is 16%; in assay [5] (setting [8]), 9%; in assay [5] (at 50.0 µM), 75.5% (active); in assay [6] (setting [7]) it was -18%; in assay [6] (setting [8]) it was -7%; in assay [6] (at 50.0 µM) it was 58%.

Take `O=C(O)c1ccccc1Cc1ccc2c(c1)Cc1ccccc1-2`: the growth inhibition was 2% in assay [1] (setting [7]); 76% (active) in assay [1] (setting [8]); 62.5% in assay [1] (at 50.0 µM); -5% in assay [2] (setting [7]); 67% in assay [2] (setting [8]); 66.3% in assay [2] (at 50.0 µM). The growth inhibition in assay [3] (setting [7]) was 6%; in assay [3] (setting [8]) it was 89% (active); in assay [3] (at 50.0 µM), 63.5%; in assay [4] (setting [7]), -19%; in assay [4] (setting [8]) it was 88% (active); in assay [4] (at 50.0 µM), 71.2% (active). The growth inhibition in assay [5] (setting [7]) is -6%; in assay [5] (setting [8]), 68%; in assay [5] (at 50.0 µM), 50.4%; in assay [6] (setting [7]) it was 14%; in assay [6] (setting [8]) it was 80% (active); in assay [6] (at 50.0 µM) it was 79.2% (active).

Take `CC(=O)c1c2c(cc3c1CC1(C3)Cc3ccc4c(c3C1=O)CCC4)CCC2` (configuration not stated): the growth inhibition in assay [1] (setting [7]) was 3%; in assay [1] (setting [8]), 1%; in assay [1] (at 50.0 µM), -0.85%; in assay [2] (setting [7]), 7%; in assay [2] (setting [8]), 5%; in assay [2] (at 50.0 µM), 17.2%. The growth inhibition is 18% in assay [3] (setting [7]); 7% in assay [3] (setting [8]); 5.75% in assay [3] (at 50.0 µM); 15% in assay [4] (setting [7]); 16% in assay [4] (setting [8]); 6.8% in assay [4] (at 50.0 µM). For the same molecule, the growth inhibition is 12% in assay [5] (setting [7]); 39% in assay [5] (setting [8]); 55.2% in assay [5] (at 50.0 µM); 7% in assay [6] (setting [7]); 6% in assay [6] (setting [8]); 36.4% in assay [6] (at 50.0 µM).

On to `CSc1ncnc2ncn(C3OC(CO)C(O)C3O)c12` (configuration not stated), for which the growth inhibition was -16% in assay [1] (setting [7]); -1% in assay [1] (setting [8]); 9.65% in assay [1] (at 50.0 µM); -15% in assay [2] (setting [7]); -2% in assay [2] (setting [8]); 3.55% in assay [2] (at 50.0 µM). The growth inhibition in assay [3] (setting [7]) was -11%; in assay [3] (setting [8]), 2%; in assay [3] (at 50.0 µM), 15.2%; in assay [4] (setting [7]) it was 2%; in assay [4] (setting [8]), -3%; in assay [4] (at 50.0 µM) it was 53%. Besides, the growth inhibition is -10% in assay [5] (setting [7]); -14% in assay [5] (setting [8]); -0.75% in assay [5] (at 50.0 µM); -7% in assay [6] (setting [7]); -21% in assay [6] (setting [8]); 12.5% in assay [6] (at 50.0 µM).

With `CN(C)C(=O)SC1=C(c2c(Cl)cccc2Cl)C(=O)c2ccccc21`, the growth inhibition in assay [1] (setting [7]) is 41%; in assay [1] (setting [8]) it was 74% (active); in assay [1] (at 50.0 µM), 66.3%; in assay [2] (setting [7]), 32%; in assay [2] (setting [8]), 69%; in assay [2] (at 50.0 µM), 74.5% (active). Besides, the growth inhibition was 53% in assay [3] (setting [7]); 80% (active) in assay [3] (setting [8]); 89.7% (active) in assay [3] (at 50.0 µM); 33% in assay [4] (setting [7]); 61% in assay [4] (setting [8]); 87.8% (active) in assay [4] (at 50.0 µM). Further, the growth inhibition in assay [5] (setting [7]) was 32%; in assay [5] (setting [8]), 71% (active); in assay [5] (at 50.0 µM), 85.9% (active); in assay [6] (setting [7]) it was 82% (active); in assay [6] (setting [8]), 93% (active); in assay [6] (at 50.0 µM), 82.8% (active).

For `COc1cc(OC)cc(C2OC3=C(Nc4ccc([N+](=O)[O-])cc4N3)C2=O)c1` (configuration not stated), the growth inhibition was 2% in assay [1] (setting [7]); 60% in assay [1] (setting [8]); 86.8% (active) in assay [1] (at 50.0 µM); 10% in assay [2] (setting [7]); 40% in assay [2] (setting [8]); 59.8% in assay [2] (at 50.0 µM). Also, the growth inhibition is 30% in assay [3] (setting [7]); 50% in assay [3] (setting [8]); 81.1% (active) in assay [3] (at 50.0 µM); 11% in assay [4] (setting [7]); 29% in assay [4] (setting [8]); 57% in assay [4] (at 50.0 µM). Also, the growth inhibition was 24% in assay [5] (setting [7]); 16% in assay [5] (setting [8]); 51.2% in assay [5] (at 50.0 µM); -4% in assay [6] (setting [7]); 49% in assay [6] (setting [8]); 82.4% (active) in assay [6] (at 50.0 µM).
